# Results filed as inconclusive are left out. A call without a number means that no potency is given here. Active and inactive are the calls of the source. Calls come from the whole dose curve; as a rule, active = well fitted activation curve with a large enough effect; inconclusive = small, poorly fitted or top-dose-only effect, or effect the other way; inactive = flat fitted curve, though single readings scatter.
# Target: Pyruvate kinase PKM (Homo sapiens) (UniProt P14618)
# Test: Secondary LDH Assay for Activators of Human Pyruvate Kinase M2 isoform: for Probe SAR
# Conditions: purified hPK-M2, LDH-coupled NADH fluorescence kinetic; series mostly up to 58.4 µM
# Description: NIH Chemical Genomics Center [NCGC] Matthew G. Vander Heiden, M.D., Ph.D. [Harvard Medical School, 77 Avenue Louis Pasteur, Boston, MA 02115] NCGC Assay Overview: Human pyruvate kinase muscle 2 (hPK-M2)enzyme was supplied as a highly purified (>95% pure) preparation from Harvard Medical School and a secondary assay was used to evaluate compounds. This assay couples the formation of pyruvate from hPK-M2 using lactate dehydrogenase (LDH) and NADH. The depletion of NADH is followed in a fluorescent-based kinetic assay that follows the formation of pyruvate to lactate, as catalyzed LDH (described by Hannaert et al., 2002)1 Pyruvate kinase substrates, PEP and ADP, were present in the assay at 0.1 mM and 4 mM respectively. In this kinetic assay initial rates were determined by following the fluorescence of NADH depletion.
# NCGC Assay Protocol Summary: Three uL of substrate mix (final concentration, 50 mM Tris-Cl pH 8.0, 200 mM KCl, 15 mM MgCl2, 0.1 mM PEP, 4.0 mM ADP, and 0.2 mM NADH) was dispensed into black-solid 1536 well plates. 23 nL of compounds were delivered by a pin tool and 1 uL of enzyme mix (final concentrations, 10 nM hPK-M2 and 1 uM of LDH) was added. Plates were immediately placed in ViewLux (Perkin Elmer) and NADH fluorescence was determined at 30 second exposure intervals for between 3 and 6 minutes. Data were normalized to the uninhibited and EC100 activation using known activators such as fructose-bis-phosphate.
# Chain of Pyruvate kinase PKM (Homo sapiens) (P14618 whole entry, looked up, canonical isoform): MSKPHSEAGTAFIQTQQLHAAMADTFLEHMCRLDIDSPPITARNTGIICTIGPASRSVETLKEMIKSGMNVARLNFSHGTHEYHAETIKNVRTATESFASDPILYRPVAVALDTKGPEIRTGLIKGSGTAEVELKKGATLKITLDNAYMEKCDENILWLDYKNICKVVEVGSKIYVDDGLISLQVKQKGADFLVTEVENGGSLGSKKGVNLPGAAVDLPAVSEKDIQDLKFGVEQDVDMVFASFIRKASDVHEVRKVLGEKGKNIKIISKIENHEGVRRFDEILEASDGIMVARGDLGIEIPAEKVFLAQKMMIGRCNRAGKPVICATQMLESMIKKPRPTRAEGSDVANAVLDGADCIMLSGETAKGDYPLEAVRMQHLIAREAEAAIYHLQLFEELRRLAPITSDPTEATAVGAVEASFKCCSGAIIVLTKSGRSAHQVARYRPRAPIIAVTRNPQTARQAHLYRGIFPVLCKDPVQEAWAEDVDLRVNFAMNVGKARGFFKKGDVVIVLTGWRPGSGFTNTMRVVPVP
row,Compound,Potency
1,Cc1ccc(NS(=O)(=O)c2cc3c(cc2N(C)C)CCC(=O)N3)cc1C,1460 nM (active)
2,Cc1cccc(NS(=O)(=O)c2ccc3c(c2)CCC(=O)N3)c1,1830 nM (active)
3,Cc1cc(N2C(=O)c3ccccc3C2=O)n[nH]1,inactive
4,O=C1c2ccccc2C(=O)N1c1ncccc1O,inactive
5,O=C1c2ccccc2C(=O)N1c1cccc2ncccc12,inactive
6,Cc1ccc(NS(=O)(=O)c2cc3c(cc2Cl)NC(=O)CO3)cc1C,819 nM (active)
7,Cc1ccc(NS(=O)(=O)c2ccc(N3CCCC3=O)cc2)cc1C,inactive
8,Cc1ccc(NS(=O)(=O)c2cc3c(cc2-c2cn[nH]c2)NC(=O)CO3)cc1C,inactive
9,Cc1cc2c(s1)c1cnn(Cc3cc(F)ccc3F)c(=O)c1n2C,447 nM (active)
10,CNc1cccc(S(=O)(=O)N2CCN(S(=O)(=O)c3ccc4c(c3)OCCO4)CC2)c1,inactive
11,Cc1ccc(NS(=O)(=O)c2cc3c(cc2N2CCCCC2)NC(=O)CC3)cc1C,inactive
12,O=C1c2ccccc2C(=O)N1c1cccc2cccnc12,inactive
13,O=S1(=O)N=C(Oc2cccc(Cl)c2)c2ccccc21,inactive
14,O=C1c2ccccc2C(=O)N1c1ccc2ncccc2c1,inactive
15,Cc1ccc(NS(=O)(=O)c2cccc(C(=O)O)c2)cc1C,inactive
16,Cc1ccc2nc(-c3ccc(C)o3)c(NC3CCCC3)n2c1,inactive
17,O=C1c2ccccc2C(=O)N1c1cccc(=O)[nH]1,inactive
18,Cc1cc(C)n2c(Nc3ccccc3)c(-c3ccc(C)o3)nc2n1,inactive
19,Cc1ccc(NS(=O)(=O)c2cc3c(cc2-c2ccccc2)NC(=O)CO3)cc1C,inactive

row,Compound,Potency
1,Cc1ccc(NS(=O)(=O)c2ccc(-c3ccccc3)cc2)cc1C,inactive
2,O=C1c2ccccc2C(=O)N1c1cc(=O)c2ccccc2[nH]1,inactive
3,Cc1ccc(NS(=O)(=O)c2ccc(Cl)cc2)cc1C,inactive
4,O=C1c2ccccc2C(=O)N1Cc1ccncc1,inactive
5,Cc1ccc2nc(-c3cccs3)c(Nc3ccccc3)n2c1,inactive
6,COc1ccccc1N1C(=O)c2ccccc2C1=O,inactive
7,O=S(=O)(c1ccc2c(c1)OCCO2)N1CCN(S(=O)(=O)c2c(F)cccc2F)CC1,5800 nM (active)
8,O=C1c2ccccc2C(=O)N1c1cccc(O)c1,inactive
9,Cc1ccc(NS(=O)(=O)c2ccc3c(c2)CCC(C)(C)O3)cc1C,inactive
10,Cc1ccn2c(NC3CCCCC3)c(-c3ccc(C)o3)nc2c1,inactive
11,COc1cccc(OC2=NS(=O)(=O)c3ccccc32)c1,inactive
12,O=C1c2ccccc2C(=O)N1c1cncc2ccccc12,inactive
13,Cc1ccc(NS(=O)(=O)c2cccc(Cl)c2)cc1C,inactive
14,Cc1ccc(NS(=O)(=O)c2ccc3c(c2)CCN(C(=O)C(F)(F)F)C3)cc1C,inactive
15,Cc1cccc(OC2=NS(=O)(=O)c3ccccc32)c1,inactive
16,COc1ccc(S(=O)(=O)Nc2ccc(C)c(C)c2)cc1,inactive
17,Fc1ccccc1-c1ccc(-c2nc3ccc(Cl)cn3c2Nc2ccc(Cl)cc2)o1,inactive
18,O=C1c2ccccc2C(=O)N1c1ccc2ccccc2n1,inactive
19,O=C1c2ccccc2C(=O)N1c1nccs1,inactive

# From PubChem BioAssay AID2576 (National Center for Advancing Translational Sciences (NCATS), 2010)
